In publication PMC7862700, “An all-to-all approach to the identification of sequence-specific readers for epigenetic DNA modifications on cytosine” one finds binding signal data, which are given here for one sequence.

Holding throughout (test): DAPPL (digital affinity profiling via proximity ligation, sequencing); 10 mM Tris-HCl pH 7.5, 50 mM NaCl, 1 mM DTT, 4% glycerol, room temperature, 30 min; GST-TFs on glutathione beads, 16-mer random dsDNA library, 0.1% formaldehyde crosslink after washing; high values mean tight binding
One experiment deals with T1, FLI1 (Homo sapiens, UniProt Q01543 1-452).
T1 sequence: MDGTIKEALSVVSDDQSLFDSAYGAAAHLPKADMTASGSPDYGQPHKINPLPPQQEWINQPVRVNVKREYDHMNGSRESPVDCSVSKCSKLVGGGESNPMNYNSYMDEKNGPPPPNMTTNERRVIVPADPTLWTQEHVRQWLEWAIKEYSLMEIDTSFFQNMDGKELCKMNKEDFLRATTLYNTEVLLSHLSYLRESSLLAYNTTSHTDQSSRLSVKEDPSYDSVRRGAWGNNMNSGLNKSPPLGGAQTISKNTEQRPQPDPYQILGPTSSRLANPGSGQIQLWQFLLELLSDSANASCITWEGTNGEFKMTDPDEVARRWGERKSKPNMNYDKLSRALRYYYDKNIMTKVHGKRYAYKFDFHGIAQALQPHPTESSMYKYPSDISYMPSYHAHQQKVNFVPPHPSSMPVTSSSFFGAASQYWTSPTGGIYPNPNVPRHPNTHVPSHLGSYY
Particulars: protein: recombinant; tags: N-terminal GST; dsDNA, one strand shown. In a few lines:
(§1)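 Yeast served to express human transcription factors as GST fusions, which were then captured on glutathione beads and labelled with DNA barcodes. Pooled with a tag-only sample, they were incubated with 200 nmole of a 16-mer random double-stranded DNA library for 30 min at room temperature in Tris/NaCl/DTT/glycerol buffer, washed, crosslinked with 0.1% formaldehyde, ligated by proximity, amplified by PCR and sequenced. Dividing each hexamer's read frequency for a factor by its frequency for the tag-only sample gives the binding signal.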

The target in the next experiment is T2, ELK1 (Homo sapiens, UniProt P19419 1-428).
T2 sequence: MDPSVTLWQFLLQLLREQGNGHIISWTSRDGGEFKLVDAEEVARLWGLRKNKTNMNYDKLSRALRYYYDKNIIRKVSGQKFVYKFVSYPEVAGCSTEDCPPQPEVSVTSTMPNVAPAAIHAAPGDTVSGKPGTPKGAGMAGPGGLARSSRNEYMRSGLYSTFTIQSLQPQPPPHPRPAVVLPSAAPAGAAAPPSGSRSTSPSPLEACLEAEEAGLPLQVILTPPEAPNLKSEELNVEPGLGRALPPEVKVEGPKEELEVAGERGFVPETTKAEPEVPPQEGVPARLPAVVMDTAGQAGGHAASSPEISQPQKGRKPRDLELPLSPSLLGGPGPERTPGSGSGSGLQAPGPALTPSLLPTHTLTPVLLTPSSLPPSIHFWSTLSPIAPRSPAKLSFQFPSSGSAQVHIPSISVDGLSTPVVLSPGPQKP
Particulars: protein: recombinant; tags: N-terminal GST; dsDNA, one strand shown. The procedure, abridged: as §1

For another experiment, the target named is T3, GABPA (Homo sapiens, UniProt Q06546 1-454).
T3 sequence: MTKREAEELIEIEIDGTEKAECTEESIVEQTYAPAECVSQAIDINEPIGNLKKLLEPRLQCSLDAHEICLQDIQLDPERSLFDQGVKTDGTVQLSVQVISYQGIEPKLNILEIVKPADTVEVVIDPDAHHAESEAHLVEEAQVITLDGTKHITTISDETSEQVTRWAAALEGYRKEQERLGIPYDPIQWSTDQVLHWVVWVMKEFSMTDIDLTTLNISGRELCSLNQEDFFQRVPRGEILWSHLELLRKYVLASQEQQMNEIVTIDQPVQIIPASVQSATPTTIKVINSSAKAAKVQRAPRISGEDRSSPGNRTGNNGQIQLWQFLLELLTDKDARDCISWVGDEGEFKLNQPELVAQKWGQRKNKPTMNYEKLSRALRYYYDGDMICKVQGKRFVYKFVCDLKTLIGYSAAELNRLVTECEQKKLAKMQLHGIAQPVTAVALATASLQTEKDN
As to conditions: protein: recombinant; tags: N-terminal GST; dsDNA, one strand shown. The procedure, abridged: as §1

A further experiment concerns the target T4, ERG (Homo sapiens, UniProt P11308 1-479).
T4 sequence: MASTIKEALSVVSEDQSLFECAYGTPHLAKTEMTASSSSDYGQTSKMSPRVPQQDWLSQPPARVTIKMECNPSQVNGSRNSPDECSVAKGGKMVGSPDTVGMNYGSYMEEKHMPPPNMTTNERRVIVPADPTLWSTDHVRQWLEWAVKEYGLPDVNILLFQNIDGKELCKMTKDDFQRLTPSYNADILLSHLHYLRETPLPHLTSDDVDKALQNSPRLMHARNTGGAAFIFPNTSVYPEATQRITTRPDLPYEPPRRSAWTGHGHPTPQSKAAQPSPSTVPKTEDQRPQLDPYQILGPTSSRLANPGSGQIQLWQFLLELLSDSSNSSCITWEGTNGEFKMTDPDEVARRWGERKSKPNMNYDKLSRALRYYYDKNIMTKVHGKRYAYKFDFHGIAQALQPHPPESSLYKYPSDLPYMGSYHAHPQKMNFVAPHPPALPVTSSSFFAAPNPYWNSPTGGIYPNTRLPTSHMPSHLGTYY
Particulars: protein: recombinant; tags: N-terminal GST; dsDNA, one strand shown. In a few lines: as §1

The next experiment has as its target ELF1 (Homo sapiens, UniProt P32519 1-619). Particulars: protein: recombinant; tags: N-terminal GST; dsDNA, one strand shown. In a few lines:
as §1

The next experiment concerns the target T5, EHF (Homo sapiens, UniProt Q9NZC4 1-300).
T5 sequence: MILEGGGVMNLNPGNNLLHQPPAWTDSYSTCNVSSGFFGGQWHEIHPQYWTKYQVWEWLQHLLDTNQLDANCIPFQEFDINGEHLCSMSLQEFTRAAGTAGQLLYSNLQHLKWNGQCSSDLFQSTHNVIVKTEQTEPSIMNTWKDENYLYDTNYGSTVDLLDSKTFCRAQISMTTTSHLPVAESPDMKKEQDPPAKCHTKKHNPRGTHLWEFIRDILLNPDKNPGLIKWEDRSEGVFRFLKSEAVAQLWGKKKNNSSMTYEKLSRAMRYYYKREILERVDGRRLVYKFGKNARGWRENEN
Particulars: protein: recombinant; tags: N-terminal GST; dsDNA, one strand shown. In a few lines: as §1

A further experiment deals with SPI1 (Homo sapiens, UniProt P17947 1-270). Particulars: protein: recombinant; tags: N-terminal GST; dsDNA, one strand shown. The procedure, abridged: as §1
For a further experiment, the target named is SPIB (Homo sapiens, UniProt Q01892 1-262). Particulars: protein: recombinant; tags: N-terminal GST; dsDNA, one strand shown. In a few lines:
as §1

Another experiment concerns the target T6, ELK3 (Homo sapiens, UniProt P41970 1-407).
T6 sequence: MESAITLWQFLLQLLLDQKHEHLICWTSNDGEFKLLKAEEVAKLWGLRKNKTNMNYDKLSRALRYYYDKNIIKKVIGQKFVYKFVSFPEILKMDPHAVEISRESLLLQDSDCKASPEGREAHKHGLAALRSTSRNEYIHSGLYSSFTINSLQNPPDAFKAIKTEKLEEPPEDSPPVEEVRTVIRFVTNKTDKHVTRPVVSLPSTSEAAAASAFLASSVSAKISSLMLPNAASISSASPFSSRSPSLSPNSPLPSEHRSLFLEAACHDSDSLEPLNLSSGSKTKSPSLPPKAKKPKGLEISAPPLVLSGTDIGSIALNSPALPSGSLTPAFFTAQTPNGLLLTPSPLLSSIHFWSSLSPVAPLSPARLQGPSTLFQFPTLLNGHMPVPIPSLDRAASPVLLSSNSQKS
As to conditions: protein: recombinant; tags: N-terminal GST; dsDNA, one strand shown. In a few lines: as §1

The target in a further experiment is T7, FEV (Homo sapiens, UniProt Q99581 1-238).
T7 sequence: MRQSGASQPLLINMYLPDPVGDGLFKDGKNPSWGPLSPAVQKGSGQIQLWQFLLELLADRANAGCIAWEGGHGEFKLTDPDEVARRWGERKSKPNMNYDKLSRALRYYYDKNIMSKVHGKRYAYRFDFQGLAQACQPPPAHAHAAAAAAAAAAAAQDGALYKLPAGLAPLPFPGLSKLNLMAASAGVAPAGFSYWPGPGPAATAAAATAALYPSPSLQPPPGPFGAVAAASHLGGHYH
As to conditions: protein: recombinant; tags: N-terminal GST; dsDNA, one strand shown. In a few lines: as §1

The target of the next experiment is ETV5 (Homo sapiens, UniProt P41161 1-510). As to conditions: protein: recombinant; tags: N-terminal GST; dsDNA, one strand shown. In a few lines:
as §1

Another experiment concerns the target HSF1 (Homo sapiens, UniProt Q00613 1-529). As to conditions: protein: recombinant; tags: N-terminal GST; chain copies: 3; dsDNA, one strand shown. The procedure, abridged: as §1
For the next experiment, the target named is T8, SPIC (Homo sapiens, UniProt Q8N5J4 1-248).
T8 sequence: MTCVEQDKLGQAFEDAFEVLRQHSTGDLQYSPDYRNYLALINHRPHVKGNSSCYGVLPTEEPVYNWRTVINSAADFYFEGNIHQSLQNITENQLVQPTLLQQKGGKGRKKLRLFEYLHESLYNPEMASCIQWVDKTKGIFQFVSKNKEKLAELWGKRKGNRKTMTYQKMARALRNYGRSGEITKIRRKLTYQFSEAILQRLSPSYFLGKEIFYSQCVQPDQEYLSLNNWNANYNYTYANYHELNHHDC
Particulars: protein: recombinant; tags: N-terminal GST; dsDNA, one strand shown. In a few lines: as §1

The target in a further experiment is ELF4 (Homo sapiens, UniProt Q99607 1-663). Particulars: protein: recombinant; tags: N-terminal GST; dsDNA, one strand shown. The procedure, abridged:
as §1

Another experiment concerns the target T9, ELK4 (Homo sapiens, UniProt P28324-2 1-405).
T9 sequence: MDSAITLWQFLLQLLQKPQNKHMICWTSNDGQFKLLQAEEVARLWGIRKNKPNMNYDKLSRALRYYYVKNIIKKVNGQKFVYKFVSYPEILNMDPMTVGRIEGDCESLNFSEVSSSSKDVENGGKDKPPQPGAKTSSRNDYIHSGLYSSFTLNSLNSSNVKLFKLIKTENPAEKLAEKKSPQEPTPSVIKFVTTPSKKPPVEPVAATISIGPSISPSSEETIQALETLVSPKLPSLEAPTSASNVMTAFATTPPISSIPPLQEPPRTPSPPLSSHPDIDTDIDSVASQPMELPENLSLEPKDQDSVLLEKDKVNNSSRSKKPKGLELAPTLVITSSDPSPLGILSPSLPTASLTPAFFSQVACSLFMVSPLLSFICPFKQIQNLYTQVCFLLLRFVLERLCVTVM
As to conditions: protein: recombinant; tags: N-terminal GST; dsDNA, one strand shown. In a few lines: as §1

A further experiment has as its target T10, ELF3 (Homo sapiens, UniProt P78545 1-371).
T10 sequence: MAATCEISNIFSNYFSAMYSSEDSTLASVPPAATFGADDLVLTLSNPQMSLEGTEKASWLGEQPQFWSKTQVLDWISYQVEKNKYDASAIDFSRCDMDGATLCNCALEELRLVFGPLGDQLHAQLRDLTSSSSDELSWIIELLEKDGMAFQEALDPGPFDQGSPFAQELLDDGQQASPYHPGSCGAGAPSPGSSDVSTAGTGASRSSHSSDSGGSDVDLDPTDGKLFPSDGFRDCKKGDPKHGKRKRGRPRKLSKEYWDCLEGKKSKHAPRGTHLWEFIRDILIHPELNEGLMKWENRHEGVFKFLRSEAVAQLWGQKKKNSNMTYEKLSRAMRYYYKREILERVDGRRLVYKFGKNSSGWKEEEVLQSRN
As to conditions: protein: recombinant; tags: N-terminal GST; dsDNA, one strand shown. The procedure, abridged:
as §1

Another experiment has as its target CRX (Homo sapiens, UniProt O43186 1-299). As to conditions: protein: recombinant; tags: N-terminal GST; dsDNA, one strand shown. In a few lines:
as §1

A further experiment deals with ETV1 (Homo sapiens, UniProt P50549 1-477). Particulars: protein: recombinant; tags: N-terminal GST; dsDNA, one strand shown. In a few lines:
as §1

ELF4, sequence (Q99607 whole entry): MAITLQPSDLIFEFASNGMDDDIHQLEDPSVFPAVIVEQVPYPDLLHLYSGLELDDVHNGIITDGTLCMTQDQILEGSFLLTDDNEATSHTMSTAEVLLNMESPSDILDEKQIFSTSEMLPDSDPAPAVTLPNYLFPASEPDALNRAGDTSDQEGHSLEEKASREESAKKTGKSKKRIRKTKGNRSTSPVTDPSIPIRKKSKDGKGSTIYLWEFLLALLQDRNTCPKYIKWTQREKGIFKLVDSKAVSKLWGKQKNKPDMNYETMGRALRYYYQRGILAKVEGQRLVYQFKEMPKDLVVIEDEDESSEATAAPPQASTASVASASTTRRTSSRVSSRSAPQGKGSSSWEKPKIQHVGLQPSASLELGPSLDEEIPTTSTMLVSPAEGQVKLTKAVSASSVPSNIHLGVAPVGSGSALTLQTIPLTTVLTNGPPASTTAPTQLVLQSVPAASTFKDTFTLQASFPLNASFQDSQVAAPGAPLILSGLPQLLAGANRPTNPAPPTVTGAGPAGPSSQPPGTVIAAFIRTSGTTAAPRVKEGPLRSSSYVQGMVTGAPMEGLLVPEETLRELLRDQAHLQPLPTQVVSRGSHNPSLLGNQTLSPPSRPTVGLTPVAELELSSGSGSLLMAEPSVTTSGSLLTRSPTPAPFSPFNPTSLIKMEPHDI
ELF1, sequence (P32519 whole entry): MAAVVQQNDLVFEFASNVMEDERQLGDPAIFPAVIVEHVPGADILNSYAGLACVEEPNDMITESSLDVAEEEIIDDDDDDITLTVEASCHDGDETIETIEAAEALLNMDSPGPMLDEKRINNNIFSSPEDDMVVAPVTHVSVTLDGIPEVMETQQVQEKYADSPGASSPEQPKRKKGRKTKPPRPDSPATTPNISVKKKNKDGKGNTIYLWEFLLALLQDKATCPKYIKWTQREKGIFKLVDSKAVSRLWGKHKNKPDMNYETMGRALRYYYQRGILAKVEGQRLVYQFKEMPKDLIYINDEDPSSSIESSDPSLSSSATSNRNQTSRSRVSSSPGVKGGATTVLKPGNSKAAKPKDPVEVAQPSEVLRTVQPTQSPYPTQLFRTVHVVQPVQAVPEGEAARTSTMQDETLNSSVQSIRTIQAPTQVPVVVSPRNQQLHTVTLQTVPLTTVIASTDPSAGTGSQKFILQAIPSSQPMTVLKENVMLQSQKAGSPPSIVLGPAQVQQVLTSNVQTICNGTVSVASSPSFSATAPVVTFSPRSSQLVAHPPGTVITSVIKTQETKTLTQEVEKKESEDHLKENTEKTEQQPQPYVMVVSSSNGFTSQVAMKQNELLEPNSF
CRX, sequence (O43186 whole entry): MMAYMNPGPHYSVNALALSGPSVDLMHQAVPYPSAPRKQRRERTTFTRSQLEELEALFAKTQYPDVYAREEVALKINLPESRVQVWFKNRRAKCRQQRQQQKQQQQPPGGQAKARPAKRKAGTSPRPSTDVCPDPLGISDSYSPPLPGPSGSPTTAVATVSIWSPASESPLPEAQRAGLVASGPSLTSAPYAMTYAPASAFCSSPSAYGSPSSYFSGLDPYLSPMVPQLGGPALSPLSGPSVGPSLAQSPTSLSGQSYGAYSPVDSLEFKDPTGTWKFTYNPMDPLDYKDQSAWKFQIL
ETV5, sequence (P41161 whole entry): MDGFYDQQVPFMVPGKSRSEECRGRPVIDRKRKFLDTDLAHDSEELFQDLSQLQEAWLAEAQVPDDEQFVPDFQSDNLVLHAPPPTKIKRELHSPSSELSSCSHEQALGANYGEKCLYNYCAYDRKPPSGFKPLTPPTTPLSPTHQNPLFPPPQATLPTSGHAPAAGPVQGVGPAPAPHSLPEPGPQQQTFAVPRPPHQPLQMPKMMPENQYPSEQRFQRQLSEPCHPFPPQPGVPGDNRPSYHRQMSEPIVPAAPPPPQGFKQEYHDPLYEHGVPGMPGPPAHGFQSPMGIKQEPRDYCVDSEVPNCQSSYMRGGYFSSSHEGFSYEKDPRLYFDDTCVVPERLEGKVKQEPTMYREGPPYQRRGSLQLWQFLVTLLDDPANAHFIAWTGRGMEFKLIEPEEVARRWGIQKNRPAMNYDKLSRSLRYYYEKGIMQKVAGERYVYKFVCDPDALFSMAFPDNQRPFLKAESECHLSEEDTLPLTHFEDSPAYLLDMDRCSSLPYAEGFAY
ETV1, sequence (P50549 whole entry): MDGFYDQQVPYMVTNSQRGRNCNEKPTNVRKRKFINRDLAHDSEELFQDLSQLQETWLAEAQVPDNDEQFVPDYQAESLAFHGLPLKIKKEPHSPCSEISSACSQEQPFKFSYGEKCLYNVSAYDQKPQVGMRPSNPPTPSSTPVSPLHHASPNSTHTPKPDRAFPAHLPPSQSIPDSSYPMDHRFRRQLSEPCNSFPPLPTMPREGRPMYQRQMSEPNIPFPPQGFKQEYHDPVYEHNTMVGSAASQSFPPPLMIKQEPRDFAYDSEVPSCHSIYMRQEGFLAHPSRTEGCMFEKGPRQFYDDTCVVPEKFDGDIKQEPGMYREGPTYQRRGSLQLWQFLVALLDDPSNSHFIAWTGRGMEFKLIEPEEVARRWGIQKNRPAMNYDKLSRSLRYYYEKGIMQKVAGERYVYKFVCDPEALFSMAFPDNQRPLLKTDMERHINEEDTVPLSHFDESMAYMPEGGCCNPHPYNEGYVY
SPIB, sequence (Q01892 whole entry): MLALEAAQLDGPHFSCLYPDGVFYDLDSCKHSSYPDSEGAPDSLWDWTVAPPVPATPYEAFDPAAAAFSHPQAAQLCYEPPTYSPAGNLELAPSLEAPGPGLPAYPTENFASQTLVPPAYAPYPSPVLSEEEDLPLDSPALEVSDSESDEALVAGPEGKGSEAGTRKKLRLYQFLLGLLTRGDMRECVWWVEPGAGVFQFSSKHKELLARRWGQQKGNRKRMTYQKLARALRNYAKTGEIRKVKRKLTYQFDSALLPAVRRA
HSF1, sequence (Q00613 whole entry): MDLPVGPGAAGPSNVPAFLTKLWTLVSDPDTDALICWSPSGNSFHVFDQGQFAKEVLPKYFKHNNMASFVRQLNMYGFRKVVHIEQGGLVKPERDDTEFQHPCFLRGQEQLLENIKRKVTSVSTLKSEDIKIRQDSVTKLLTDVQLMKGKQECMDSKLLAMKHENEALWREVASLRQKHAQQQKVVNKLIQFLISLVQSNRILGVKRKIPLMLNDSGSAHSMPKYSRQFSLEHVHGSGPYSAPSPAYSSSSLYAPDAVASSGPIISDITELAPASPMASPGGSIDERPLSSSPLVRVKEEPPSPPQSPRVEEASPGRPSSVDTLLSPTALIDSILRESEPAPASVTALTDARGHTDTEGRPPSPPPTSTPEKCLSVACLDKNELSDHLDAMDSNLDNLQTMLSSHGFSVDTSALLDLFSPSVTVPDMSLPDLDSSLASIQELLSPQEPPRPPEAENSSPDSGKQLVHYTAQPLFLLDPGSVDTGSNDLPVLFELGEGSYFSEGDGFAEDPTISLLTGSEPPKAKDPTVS

As for CTTGGC, the binding signal with FLI1 was 1.19 fold enrichment (6-mer frequency, TF over GST control); with ELK1 it was 1.23 fold enrichment (6-mer frequency, TF over GST control); in the experiment with GABPA it was 1.25 fold enrichment (6-mer frequency, TF over GST control); in the experiment with ERG, 1.12 fold enrichment (6-mer frequency, TF over GST control); in the experiment with ELF1, 1.14 fold enrichment (6-mer frequency, TF over GST control); with EHF, 1.22 fold enrichment (6-mer frequency, TF over GST control). The binding signal with SPI1 was 1.18 fold enrichment (6-mer frequency, TF over GST control); with SPIB, 1.2 fold enrichment (6-mer frequency, TF over GST control); with ELK3 it was 1.18 fold enrichment (6-mer frequency, TF over GST control); in the experiment with FEV, 1.24 fold enrichment (6-mer frequency, TF over GST control); with ETV5, 1.1 fold enrichment (6-mer frequency, TF over GST control); in the experiment with HSF1, 1.03 fold enrichment (6-mer frequency, TF over GST control). The binding signal was 1.14 fold enrichment (6-mer frequency, TF over GST control) with SPIC; 1.21 fold enrichment (6-mer frequency, TF over GST control) in the experiment with ELF4; 1.42 fold enrichment (6-mer frequency, TF over GST control) with ELK4; 1.19 fold enrichment (6-mer frequency, TF over GST control) with ELF3; 1.03 fold enrichment (6-mer frequency, TF over GST control) with CRX; 1.15 fold enrichment (6-mer frequency, TF over GST control) with ETV1.
